Assay outcomes: PubChem BioAssay, National Center for Advancing Translational Sciences (NCATS)
A selection: hits, their analogues and other compounds. The true share with any hit is near 10%.
GPT2 inh – blocks human glutamate pyruvate transaminase 2 | 0.25% of 100,000 active | Q8TD30 | Potency, µM (highest dose often 57.7 µM), actives largely listed as inhibitors | Recombinant GPT2, coupled pyruvate oxidase/HRP Amplex Red fluorescence | AID 1671188; note: nearly all actives have a fitted effect of over 60% in size
Target sequence (Q8TD30 whole entry, looked up): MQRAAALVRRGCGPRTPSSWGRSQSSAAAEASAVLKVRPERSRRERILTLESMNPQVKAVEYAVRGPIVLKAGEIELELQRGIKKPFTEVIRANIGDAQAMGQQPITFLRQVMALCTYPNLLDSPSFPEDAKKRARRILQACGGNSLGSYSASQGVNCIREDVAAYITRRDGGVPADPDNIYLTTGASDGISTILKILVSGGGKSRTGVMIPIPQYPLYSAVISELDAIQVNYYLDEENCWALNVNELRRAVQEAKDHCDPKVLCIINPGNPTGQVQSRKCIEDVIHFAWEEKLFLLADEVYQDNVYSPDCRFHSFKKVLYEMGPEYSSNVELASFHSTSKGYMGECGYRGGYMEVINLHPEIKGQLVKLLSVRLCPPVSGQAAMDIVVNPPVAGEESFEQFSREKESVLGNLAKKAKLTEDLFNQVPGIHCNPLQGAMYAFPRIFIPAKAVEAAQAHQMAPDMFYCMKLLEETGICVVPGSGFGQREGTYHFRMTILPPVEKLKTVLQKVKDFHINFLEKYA
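Recombinant GPT2 (10ng/uL) with 250uM a-KG and 2mM L-alanine, 30 min at room temperature, in HEPES pH 7.5 buffer. Pyruvate detected by pyruvate oxidase/HRP/Amplex Red fluorescence after 30 min in the dark; AOA (50uM) as positive control.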
3T3 cytotox – cytotoxic compounds in NIH 3T3 cells | NIH 3T3 viability, CellTiter-Glo ATP luminescence, 48-72 h | Potency, µM (series often up to 96.7 µM), hits mostly inhibitors | 4.3% of 94,000 active | AID 1345082; note: nearly all actives have a fitted effect of over 55% in size
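Cytotoxicity was measured by CellTiter-Glo ATP luminescence after 48 or 72 h compound exposure at 37 °C. Mouse NIH 3T3 fibroblasts were seeded at 400 cells/well and dosed by 23 nL pin transfer.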
Luciferase inh – Photinus pyralis luciferase inhibition. purified P. pyralis luciferase, luminescence, biochemical. Potency, µM (top dose mostly 115 µM), actives largely listed as inhibitors. 2.5% of 76,000 active. AID 1347043; note: nearly all actives have a fitted effect of over 65% in size
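Luminescence read by CCD imaging after purified firefly luciferase (10nM final) was added to substrate buffer holding 10uM D-luciferin and 10uM ATP, pH 7.5, pre-dosed with compound.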
NPR1 antag – blocks ANP-stimulated signaling of human Npr1 receptor; P16066; HEK293 hNpr1 GloSensor cGMP, ANP-stimulated luminescence; Potency, µM (series often up to 46.3 µM), most hits filed as inhibitors; 1.6% of 76,000 active; AID 1347048; calls by dose curve; note: nearly all actives have a fitted effect of over 60% in size
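HEK293 cells stably expressing human Npr1 and cGMP GloSensor pGS-40F, loaded 2 h with 2% GloSensor reagent, given compound 30 min at room temperature. Luminescence read before and 20 min after 0.1 nM hNppA.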
HEK293 tox – HEK 293 cell cytotoxicity. HEK 293 viability, ATP luminescence (CellTiter-Glo), 48-72 h. Potency, µM (top dose mostly 115 µM), hits mostly inhibitors. 6.6% of 94,000 active. AID 1345083; note: nearly all actives have a fitted effect of over 60% in size
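CellTiter-Glo luminescence (cellular ATP) was read after 48 or 72 hr of compound exposure at 37 degree Celsius. Cells were HEK 293 plated at 250 cells/well.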
A number is an active result; n = inactive; u = inconclusive; x = no result given; ! = not confirmed by another sample; [ ] = another dose, or the depositor's remark. Unless noted, calls come from the whole dose curve; as a rule, active = well fitted curve in the direction sought with a large enough effect; inconclusive = small, poorly fitted or top-dose-only effect, or another doubt; inactive = no such curve, though single readings can be large; an effect the other way counts as inactive or inconclusive.

SMILES | GPT2 inh | 3T3 cytotox | Luciferase inh | NPR1 antag | HEK293 tox
CCn1nc(CC(C)C)cc1C(=O)N(C)Cc1cccc(-n2cccn2)c1 | n | u | n | n | 50µM
COc1ccc(-c2ccc(C(=O)NCc3cccnc3)cc2)nn1 | x | 8.91µM | x | x | n
CC(=O)NC[C@H]1O[C@@H](CO)[C@@H](O)[C@H]1N1CCc2ccccc2C1 | n | n | n | n | n
COC(=O)N(C)Cc1cccc(N2CCN(Cc3c(Cl)ccc(Cl)c3Cl)CC2)c1 | x | n | x | x | u
O=C(NCc1ccc(Cl)cc1)c1ccc2nnc(Cc3ccc(Cl)cc3)n2c1 | n | 32µM | x | x | 45µM
O=C(Nc1cccc(F)c1)N1CC(Oc2ccc(-c3nc(-c4ccccc4)no3)cc2)C1 | n | u | 2.5µM | 7.1µM | u
COc1ccc(C(CC(=O)N2CCCC2)c2c[nH]c3ccccc23)cc1 (configuration not stated) | n | n | u | n | u
O=C(C[C@@H]1CCNC[C@@H]1Cc1cc(-c2ccc(F)cc2)on1)NCc1cccnc1 | n | n | n | n | n
CC1CCN(C(=O)c2cc3n(n2)CC(c2ccc(Cl)cc2)OC3)CC1 (configuration not stated) | n | 40µM | n | u | u
COc1ccc(C2Cn3nnc(C(=O)N4CCN(C(=O)c5ccccc5)CC4)c3CO2)cc1 (configuration not stated) | n | n | n | n | u
CCn1cc(S(=O)(=O)N2CCCC2Cc2noc(-c3ccccc3)n2)cn1 (configuration not stated) | n | u | x | x | 45µM
Cc1nc(-c2cn(C3CCCN(C(=O)c4ccc(Cl)s4)C3)nn2)no1 (configuration not stated) | n | n | n | n | n
COc1ccccc1-c1ccc(C(=O)N2CCC(NC(=O)Cc3cccc(Cl)c3)CC2)cc1 | n | 16µM | x | x | 16µM!
Cc1ccc(-c2c(C(=O)Nc3ccc(F)cc3)nc3sccn23)cc1 | n | u | x | x | u
CCOc1nccn2c(-c3ccc(CNC(=O)Cn4cnnn4)cc3)cnc12 | n | u | n | n | n
CC(C)c1nc2c(c(-c3ccc(O)cc3)n1)CCN(Cc1ccccc1C(F)(F)F)CC2 | n | 28.2µM | n | u | 35.5µM
O=C(Nc1ccc2n(c1=O)C[C@H]1C[C@@H]2CN(C(=O)Nc2ccc(F)cc2)C1)c1ccccc1 | n | 22.4µM | n | n | n
COc1cccc(C(=O)N2CCCC(C(=O)N3CCC(N4CCOCC4=O)CC3)C2)c1 (configuration not stated) | n | n | x | x | n
COc1ccccc1CN1CCNc2cc(Nc3ccccc3)ncc2C1 | n | 35.5µM | u | n | 35.5µM
COc1ccc(Cn2c(=O)c(C(=O)N3CCN(C(=O)Nc4ccccc4F)CC3)nc3cccnc32)cc1 | n | u | x | x | n
CN1CCC(N2CC[C@H](c3nc4ccc(C(F)(F)F)cc4[nH]3)C2)CC1 | n | 89µM | n | n | u
CCN(CC)CCCCNc1nc2cc(Cl)c(Cl)cc2nc1-c1ccc(-c2cccs2)s1 | n | x | x | x | x
CCN(CC)c1ccc(C(=C2C=CC(=[N+](CC)CC)C=C2)c2cc(S(=O)(=O)O)ccc2S(=O)(=O)[O-])cc1 | n | x | x | x | x
Cc1ccc2c(n1)N(C)[C@H](CO)CCN(C(=O)Nc1ccccc1)C2 | n | n | n | n | n
CC(C(=O)NC1CC1)[C@@H]1CC[C@@]2(C)CC[C@H](NC(=O)CC(C)(C)C)[C@@H](C)[C@@H]2[C@H]1O (some centres not stated) | n | n | n | n | n
SMILES | GPT2 inh | 3T3 cytotox | Luciferase inh | NPR1 antag | HEK293 tox
Cc1c(Cn2cc(-c3cncnc3)nn2)oc2ccccc12 | n | n | n | n | n
COc1cccc(-c2cc(C(=O)NCc3cccs3)c3cnn(C)c3n2)c1 | x | 25.1µM! | x | x | u
COC(=O)C1=C(C)N=C2SC=C(CC(=O)NCC3CCCO3)N2C1c1ccccc1F (configuration not stated) | n | n | n | n | n
Oc1cccc(CN(Cc2ccsc2)Cc2ccco2)c1 | n | 32µM | n | n | 35µM
O=C(c1ccc2ncccc2c1)N1CCC(c2nc(CCOCC3CCOCC3)no2)C1 (configuration not stated) | n | n | x | x | u
Cc1ccc(-c2cn3c(n2)CO[C@@H](CNC(C)C)C3)cc1 | n | u | 40µM | n | u
COc1ccccc1C(=O)N1CCCn2nc(C)c(-c3ccccc3N3CCCC3)c21 | n | u | n | n | 56.2µM
Cc1ccccc1[C@@H]1CN(Cc2cnn(CCC(=O)O)c2)C[C@H]1C(=O)O | n | n | n | n | n
O=C1Nc2ccccc2CNC12CCN(CC1CCOCC1)CC2 | n | n | x | x | n
COc1cccc(CNC(=O)c2ccc3nnc(-c4cccc(C(F)(F)F)c4)n3c2)c1 | n | u | x | x | 45µM
Cn1cccc1C(=O)N1CCC(N2C(=O)C3(CCCC3)C2c2ccccc2)CC1 (configuration not stated) | n | n | n | n | 44.7µM
COc1ncccc1-c1nc(-c2c(C)noc2C)cc2[nH]c(C)cc12 | n | u | n | n | u
O=C(c1ccc(F)cc1)N1CCN(c2nccc(Nc3ccccc3F)n2)CC1 | n | 32µM | x | x | 40µM
COc1ccc(-c2cn3cc(C(=O)NCc4cccc(Cl)c4)nc3s2)cc1 | n | n | x | x | u
COc1cccc(-c2cccc(CN3CCCC3C(=O)NC3CC3)c2)c1 (configuration not stated) | x | u | x | x | 45µM
CN(C)CCCNC(=O)C1CC(=O)N(c2n[nH]c3cc(Br)ccc23)C1 (configuration not stated) | u | n | n | n | n
COc1ccccc1CNC(=O)C1CCCN1c1nccc(Nc2ccccc2F)n1 (configuration not stated) | n | u | x | x | 39.8µM
Cc1csc(NC(=O)c2cnc3c(c2)N([S+](=O)([O-])c2cccnc2)CCC3)n1 | n | 100µM | n | n | n
Cc1cn2nc(C(=O)NCc3ccccc3)cc2c(=O)[nH]1 | n | n | u | n | n
COCC1(CNS(=O)(=O)c2ccc(Cl)cc2)C[C@@H](O)[C@@H](O)C1 (some centres not stated) | n | n | n | n | n
CN(C)C(=O)C1CCCN(c2nccc(Nc3ccccc3F)n2)C1 (configuration not stated) | n | u | x | x | u
